# Measurements: PubChem BioAssay (EPA / NIEHS)
# Records with an inconclusive call do not appear. Active and inactive are the calls of the source. How the source made its calls, unless noted: active means hit-call score of the fitted dose curve at least 0.9, where 1 is the maximum; inactive means score below 0.9.
# Key:
# [1] = IUF_NPC2c_oligodendrocyte_migration_120hr: Leibniz Research Institute for Environmental Medicine (IUF) 120-hour Neural Progenitor Cell Migration Assay for Oligodendrocyte Migration (NPC2c) (AID 2284297);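 further: O4-positive oligodendrocyte migration distance divided by radial glia migration distance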
# Outline: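 hNPC spheres (GW 16-19 cortex), PDL/laminin, DMEM/F12 3:1 + 1% N2, 37C. Dosing day 0–5, half feed day 3, DMSO ≤0.1%. Fixed 120 h; O4 ICC + Hoechst, HCI. Readout: mean oligodendrocyte distance from sphere edge / radial glia distance.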
# [2] = IUF_NPC2a_radial_glia_migration_120hr: Leibniz Research Institute for Environmental Medicine (IUF) 120-hour Neural Progenitor Cell Migration Assay for Radial Glia Migration (NPC2a) (AID 2284298)
# Outline: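 Hoechst-stained nuclei imaged at 120 h; algorithm maps sphere core by densest nuclei, sets migration edge at density threshold, gives radial glia migration distance (um) per well vs DMSO. hNPC spheres (0.3 mm), PDL/laminin, DMEM/F12 3:1 + 1% N2.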
# [3] = IUF_NPC2a_radial_glia_migration_72hr: Leibniz Research Institute for Environmental Medicine (IUF) 72-hour Neural Progenitor Cell Migration Assay for Radial Glia Migration (NPC2a) (AID 2284299)
# Outline: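 Radial glia migration (µm, sphere core edge to migration front, four directions averaged) from brightfield images at 72 h; hNPC spheres differentiating on PDL/laminin in N2 medium, compound exposure at 7 concentrations from plating.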
# [4] = IUF_NPC2b_neuronal_migration_120hr: Leibniz Research Institute for Environmental Medicine (IUF) 120-hour Neural Progenitor Cell Migration Assay for Neuron Migration (NPC2b) (AID 2284300)
# Outline: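 hNPC spheres, PDL/laminin, DMEM:F12 3:1 + 1% N2, 37C/5% CO2; 7 concentrations + solvent control (DMSO ≤0.1%), 5 d exposure, half-feed day 3. Fix 120 h, TUBB3 ICC, HCI: mean neuron migration distance ÷ glia distance.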
# [5] = IUF_NPC3_neuronal_differentiation_120hr: Leibniz Research Institute for Environmental Medicine (IUF) 120-hour Neuronal Differentiation Assay (NPC3) (AID 2284301)
# Outline: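 hNPC spheres, PDL/laminin, DMEM/F12 3:1 + 1% N2, 37C, 5% CO2; 7 concentrations + solvent control, 5 d exposure, half-change day 3. Fix 120 h; TUBB3/Hoechst ICC, CNN neuron calling; % neurons vs nuclei, DMSO-normalized.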
# [6] = IUF_NPC4_neurite_length_120hr: Leibniz Research Institute for Environmental Medicine (IUF) 120-hour Neuronal Morphology Assay for Neurite Length (NPC4) (AID 2284302)
# Outline: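 hNPC spheres (0.3 mm, fetal brain GW 16-19) on PDL/laminin, DMEM:F12 3:1 + 1% N2, 37C 5% CO2; 7 concs + solvent control, day 0-5, half medium change d3; fix 120 h, TUBB3 ICC, mean neurite length um vs DMSO.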
# [7] = IUF_NPC4_neurite_area_120hr: Leibniz Research Institute for Environmental Medicine (IUF) 120-hour Neuronal Morphology Assay for Neurite Area (NPC4) (AID 2284305; active means hit-call score of the fitted dose curve at least 0.9, where 1 is the maximum)
# Outline: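 hNPC spheres on PDL/laminin, N2 medium, 37C/5% CO2; dosed day 0, half-medium refresh day 3; fixed 120 h; TUBB3/Hoechst ICC, high-content imaging; neurite area = mean pixels per neuron (nuclei excluded); DMSO baseline, max 0.1%.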
# [8] = IUF_NPC2-5_cytotoxicity_72hr: Cytotoxicity Assessment at 72 hours in the Leibniz Research Institute for Environmental Medicine (IUF) Neural Progenitor Cell Migration and Differentiation Assay for Cytotoxicity (NPC2-5) (AID 2284306; active means hit-call score of the fitted dose curve at least 0.9, where 1 is the maximum;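 further: LDH release into supernatant measured by resorufin fluorescence marking membrane damage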)
# Outline: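 hNPC spheres (0.3 mm), PDL/laminin, DMEM/F12 3:1 + 1% N2; cpd from d0, 7 concs + SC, DMSO max 0.1%; half-medium refresh d3. Readout: supernatant LDH via resorufin fluorescence (RFU), 72 h; gain-of-signal fit.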
# [9] = IUF_NPC2-5_cytotoxicity_120hr: Cytotoxicity Assessment at 120 hours in the Leibniz Research Institute for Environmental Medicine (IUF) Neural Progenitor Cell Migration and Differentiation Assay (NPC2-5) (AID 2284307; active means hit-call score of the fitted dose curve at least 0.9, where 1 is the maximum;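 on AC50: LDH released into supernatant as membrane damage marker via resorufin fluorescence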)
# Outline: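 hNPC spheres on PDL/laminin, N2 medium, 37C; 7 concs + solvent control, DMSO ≤0.1%; 5-day exposure, half medium changed day 3. LDH in supernatant at 120 h, resazurin→resorufin fluorescence, gain-of-signal.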
# [10] = read-out: Actin alpha 1 (ACTA1), ACTA1 (gene 58); test: BSK_MyoF_ACTA1: BioMAP Diversity Plus: MyoF Assay for Actin alpha 1 (ACTA1) Biomarker Activity (AID 2284244); conditions: primary human lung fibroblasts
# Outline: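 alpha-SMA levels read by ELISA against DMSO baseline, 24 h post-dose, in primary human lung fibroblasts. Parallel cultures stained with 0.1% SRB after 10% TCA fixation (560 nm) to flag overt cytotoxicity.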
# [11] = read-out: Interleukin 2 (IL2), IL2 (gene 3558); test: BSK_BT_xIL2: BioMAP Diversity Plus: BT Assay for Interleukin 2 (IL2) Biomarker Activity (AID 2284245); conditions: primary human B cells with PBMC
# Outline: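 Secreted IL-2 was read by Luminex xMAP from B cells co-cultured with PBMC (human primary) 24 h post-dosing; activity was analysed as gain of signal relative to DMSO vehicle.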
# [12] = read-out: Basic fibroblast growth factor (bFGF), FGF2 (gene 2247); test: BSK_MyoF_bFGF: BioMAP Diversity Plus: MyoF Assay for Basic fibroblast growth factor (bFGF) Biomarker Activity (AID 2284246); conditions: primary human lung fibroblasts
# Outline: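 bFGF was measured by ELISA in primary human lung fibroblasts 24 h after chemical addition. Signal was analysed as positive-direction change relative to DMSO baseline.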
# [13] = read-out: Collagen IV, COL4A1 (gene 1282); test: BSK_MyoF_CollagenIV: BioMAP Diversity Plus: MyoF Assay for Collagen IV Biomarker Activity (AID 2284247); conditions: primary human lung fibroblasts
# Outline: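 Collagen IV quantified by ELISA in human lung fibroblast cultures 24 h after chemical treatment, with DMSO as baseline. Parallel SRB staining (0.1% SRB after TCA fixation, 560 nm) flags overt cytotoxicity.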
# [14] = read-out: Plasminogen activator inhibitor-1 (PAI1), SERPINE1 (gene 5054); test: BSK_MyoF_PAI1: BioMAP Diversity Plus: MyoF Assay for Plasminogen activator inhibitor-1 (PAI1) Biomarker Activity (AID 2284256); conditions: primary human lung fibroblasts;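 on outcome: PAI-1 protein level measured by ELISA in fibroblast cultures; PAI-1 read 24 h after compound addition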
# Outline: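 MyoF lung fibroblasts, human primary; compound 24 h; PAI-1 ELISA; positive-direction fit vs DMSO baseline; parallel SRB total-protein staining for cytotoxicity.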
# [15] = read-out: Interleukin-8 (IL8), CXCL8 (gene 3576); test: BSK_MyoF_IL8: BioMAP Diversity Plus: MyoF Assay for Interleukin-8 (IL8) Biomarker Activity (AID 2284261); conditions: primary human lung fibroblasts
# Outline: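 Lung fibroblasts (human primary) → chemical exposure → 24 h → IL-8 measured by ELISA. Signal increase scored versus DMSO control.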
# [16] = read-out: Decorin, DCN (gene 1634); test: BSK_MyoF_Decorin: BioMAP Diversity Plus: MyoF Assay for Decorin Biomarker Activity (AID 2284265); conditions: primary human lung fibroblasts
# Outline: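 ELISA readout of decorin, 24 h post-dosing; primary human lung fibroblast (MyoF) culture; gain-of-signal fit vs DMSO baseline.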
# [17] = BSK_MyoF_SRB: Viability Assessment in the BioMAP Diversity Plus: MyoF Assay (AID 2284267); conditions: primary human lung fibroblasts;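 further: total protein by SRB absorbance in parallel cultures as cytotoxicity measure; cells assessed 24 h after compound addition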
# Outline: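 Cytotoxicity read-out: after 10% TCA fixation, parallel human lung fibroblast cultures were stained with 0.1% SRB at 24 h post-dosing and read at 560 nm; DMSO served as baseline.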
# [18] = read-out: Matrix Metallopeptidase 1 (MMP1), MMP1 (gene 4312); test: BSK_MyoF_MMP1: BioMAP Diversity Plus: MyoF Assay for Matrix Metallopeptidase 1 (MMP1) Biomarker Activity (AID 2284268); conditions: primary human lung fibroblasts
# Outline: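 Cells: human lung fibroblasts. Exposure: 24 h chemical dosing. Detection: ELISA for MMP1. Analysis: upward fitting against DMSO negative control.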
# [19] = read-out: TIMP metallopeptidase inhibitor 1 (TIMP1), TIMP1 (gene 7076); test: BSK_MyoF_TIMP1: BioMAP Diversity Plus: MyoF Assay for TIMP metallopeptidase inhibitor 1 (TIMP1) Biomarker Activity (AID 2284269); conditions: primary human lung fibroblasts
# Outline: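 TIMP-1 levels were determined by ELISA in human lung fibroblasts treated for 24 h. DMSO served as negative control and baseline for upward curve fitting.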
# [20] = IUF_NPC5_oligodendrocyte_differentiation_120hr: Leibniz Research Institute for Environmental Medicine (IUF) 120-hour Oligodendrocyte Differentiation Assay (NPC5) (AID 2284304; active means hit-call score of the fitted dose curve at least 0.9, where 1 is the maximum;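 further: primary human fetal neural progenitor spheres plated to migrate and differentiate; share of O4-positive cells among Hoechst nuclei found by CNN image analysis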)
# Outline: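 hNPC spheres, fetal cortex GW 16-19; PDL/laminin, DMEM:F12 3:1 + 1% N2, 37C/5% CO2; 7 concentrations + solvent control, 5 d exposure, half-change day 3. Readout: %O4+ of Hoechst+ nuclei in migration area, CNN classification; DMSO baseline.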
compound,measurement,setting,value
CC1=NNC(=O)N(/N=C/c2cccnc2)C1,outcome,[1],inactive
same,outcome,[2],inactive
same,outcome,[3],inactive
same,outcome,[4],inactive
same,outcome,[5],inactive
same,outcome,[6],inactive
same,outcome,[7],inactive
same,outcome,[8],inactive
same,outcome,[9],inactive
O=[N+]([O-])c1cc(C(F)(F)F)c(Cl)c([N+](=O)[O-])c1Nc1ncc(C(F)(F)F)cc1Cl,AC50,[10],2.27 µM (active)
same,AC50,[11],3.34 µM (active)
same,AC50,[12],3.75 µM (active)
same,AC50,[13],2.27 µM (active)
same,AC50,[14],2.2 µM (active)
same,AC50,[15],20 µM (active)
same,AC50,[16],5.88 µM (active)
same,AC50,[17],2.6 µM (active)
same,AC50,[18],3.25 µM (active)
same,AC50,[19],3.9 µM (active)
same,AC50,[1],0.736 µM (active)
same,AC50,[2],0.832 µM (active)
same,AC50,[3],0.73 µM (active)
same,AC50,[4],0.796 µM (active)
same,AC50,[5],0.601 µM (active)
same,AC50,[6],1.02 µM (active)
same,AC50,[20],1.3 µM (active)
same,AC50,[7],1.13 µM (active)
same,AC50,[8],3.71 µM (active)
same,AC50,[9],1.08 µM (active)
CC(=NC#N)N(C)Cc1ccc(Cl)nc1,outcome,[1],inactive
same,outcome,[2],inactive
same,outcome,[3],inactive
same,outcome,[4],inactive
same,outcome,[5],inactive
same,outcome,[6],inactive
same,outcome,[7],inactive
same,outcome,[8],inactive
same,outcome,[9],inactive
CCOP(=S)(OCC)Oc1cc(C)nc(C(C)C)n1,outcome,[1],inactive
same,outcome,[2],inactive
same,outcome,[3],inactive
same,outcome,[4],inactive
same,outcome,[5],inactive
same,outcome,[6],inactive
same,outcome,[20],inactive
same,outcome,[7],inactive
same,outcome,[8],inactive
same,outcome,[9],inactive
COP(=O)(NC(C)=O)SC (stereo not given),outcome,[1],inactive
same,outcome,[2],inactive
same,outcome,[3],inactive
same,outcome,[4],inactive
same,outcome,[5],inactive
same,outcome,[6],inactive
same,outcome,[20],inactive
same,outcome,[7],inactive
same,outcome,[8],inactive
same,outcome,[9],inactive
S=C1NCCN1,outcome,[1],inactive
same,outcome,[2],inactive
same,outcome,[3],inactive
same,outcome,[4],inactive
same,outcome,[5],inactive
same,outcome,[6],inactive
same,outcome,[20],inactive
same,outcome,[7],inactive
same,outcome,[8],inactive
same,outcome,[9],inactive
COP(=O)(OC)C(O)C(Cl)(Cl)Cl (stereo not given),outcome,[1],inactive
same,outcome,[2],inactive
same,outcome,[3],inactive
same,outcome,[4],inactive
same,outcome,[5],inactive
same,AC50,[6],5.03 µM (active)
same,AC50,[7],5.08 µM (active)
same,outcome,[8],inactive
same,outcome,[9],inactive
CSC1=N[C@@](C)(c2ccccc2)C(=O)N1Nc1ccccc1,outcome,[1],inactive
same,outcome,[2],inactive
same,outcome,[3],inactive
same,outcome,[4],inactive
same,outcome,[5],inactive
same,outcome,[6],inactive
same,outcome,[7],inactive
same,outcome,[8],inactive
same,outcome,[9],inactive
CN1COCN(Cc2cnc(Cl)s2)C1=N[N+](=O)[O-],outcome,[1],inactive
same,outcome,[2],inactive
same,outcome,[3],inactive
same,outcome,[4],inactive
same,outcome,[5],inactive
same,outcome,[6],inactive
same,outcome,[20],inactive
same,outcome,[7],inactive
same,outcome,[8],inactive
same,outcome,[9],inactive
CCCSP(=O)(OCC)SCCC,outcome,[1],inactive
same,outcome,[2],inactive
same,outcome,[3],inactive
same,outcome,[4],inactive
same,outcome,[5],inactive
same,outcome,[6],inactive
same,outcome,[20],inactive
same,outcome,[7],inactive
same,outcome,[8],inactive
same,outcome,[9],inactive
CON=C(C(=O)OC)c1ccccc1CON=C(C)c1cccc(C(F)(F)F)c1,AC50,[1],71.2 µM (active)
same,AC50,[2],11.8 µM (active)
same,outcome,[3],inactive
same,outcome,[4],inactive
same,AC50,[5],1.06 µM (active)
same,AC50,[6],24.7 µM (active)
same,AC50,[20],7.95 µM (active)
same,AC50,[7],0.127 µM (active)
same,outcome,[8],inactive
same,outcome,[9],inactive
CN(C)[C@@H]1C(=O)C(C(N)=O)=C(O)[C@@]2(O)C(=O)C3=C(O)c4c(O)cccc4[C@@](C)(O)[C@H]3[C@H](O)[C@@H]12,outcome,[10],inactive
same,outcome,[11],inactive
same,outcome,[12],inactive
same,outcome,[13],inactive
same,outcome,[14],inactive
same,outcome,[15],inactive
same,outcome,[16],inactive
same,outcome,[17],inactive
same,outcome,[18],inactive
same,outcome,[19],inactive
same,AC50,[1],55.1 µM (active)
same,AC50,[2],42.5 µM (active)
same,AC50,[3],76.1 µM (active)
same,AC50,[4],38.7 µM (active)
same,outcome,[5],inactive
same,outcome,[6],inactive
same,outcome,[20],inactive
same,outcome,[8],inactive
same,AC50,[9],25.8 µM (active)
